PI5P4Ka inh – blocks human PI5P4K alpha kinase activity. PI5P4Kalpha enzyme, ADP-Glo luminescence, 60 min; stronger effect = lower value. max response, %. P48426. AID 652105. hit rate 1.2% among 330,000; active means max response of -50% or lower; inconclusive means between -30% and -50%; inactive means -30% or higher; further: value at the top dose of about 77 µM
Target sequence (P48426 whole entry, looked up): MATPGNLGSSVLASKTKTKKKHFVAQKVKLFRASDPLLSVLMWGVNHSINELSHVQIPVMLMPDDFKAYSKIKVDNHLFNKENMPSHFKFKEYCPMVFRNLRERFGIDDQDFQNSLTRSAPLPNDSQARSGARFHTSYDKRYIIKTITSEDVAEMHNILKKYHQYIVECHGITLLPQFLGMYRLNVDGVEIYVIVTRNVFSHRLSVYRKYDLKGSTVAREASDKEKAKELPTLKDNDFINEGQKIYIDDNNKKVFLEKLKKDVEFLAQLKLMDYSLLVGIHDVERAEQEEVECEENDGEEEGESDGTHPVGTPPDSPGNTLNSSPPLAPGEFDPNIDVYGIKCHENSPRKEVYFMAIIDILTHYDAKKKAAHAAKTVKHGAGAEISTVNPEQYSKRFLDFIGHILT
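Enzyme plus substrate dispensed, test compounds pinned in, then ATP (5 microM final) added. After 60 min at RT, ADP-Glo reagent 1 for 45 min and reagent 2 for 30 min preceded luminescence imaging.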
POLK inh – blocks human DNA polymerase kappa activity. Q9UBT6. purified Pol kappa, fluorescent DNA synthesis assay, 10 min. Potency, µM (top dose mostly 107 µM), actives largely listed as inhibitors. hit rate 0.53% among 400,000. AID 588579
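Fluorescent qHTS in 1536-well format: enzyme (10 nM) and compound sat 15 min at room temperature before 50 nM substrate (final) was added. Signal taken at 0 and 10 min; no-enzyme buffer wells were negative controls.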
POLH inh – DNA polymerase eta (human) inhibition; hit rate 1.2% among 390,000; recombinant Pol eta, fluorescent DNA replication assay; Potency, µM (titrated, usually from 114 µM), actives largely listed as inhibitors; AID 588591; Q9Y253
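Pol eta at 10 nM preincubated with compounds 15 min at room temperature; reaction started with fluorescent substrate (50 nM final) and read kinetically at 0 and 10 min.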
POLB inh – DNA polymerase beta (human) inhibition; P06746; Pol beta primer extension/strand displacement, fluorescence kinetic; Potency, µM (top dose mostly 114 µM), actives largely listed as inhibitors; hit rate 1.3% among 340,000; AID 485314
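Human Pol beta at 10 nM; strand-displacement substrate 50 nM final. Compound exposure 15 min at room temperature before start, reaction 10 min at room temperature.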
POLI inh – DNA polymerase iota (human) inhibition; Potency, µM (titrated, usually from 115 µM), actives largely listed as inhibitors; Q9UNA4; Pol iota fluorescent replication assay, 10 min; hit rate 1% among 390,000; AID 588590
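Pol iota at 10 nM preincubated 15 min with compounds at room temperature; reaction started with fluorescent substrate, 50 nM final. Fluorescence read kinetically at 0 and 10 min; buffer-only wells as negative control.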
PI4K2A inh – inhibitors of human PI4K2A; purified PI4K2A, ADP-Glo luminescence, 1 h; stronger effect = lower value; activity change, negative = inhibition, % at 76.9 µM; hit rate 0.13% among 420,000; in the data active means activity change below about -50%; inconclusive means mostly about -30% to -49%
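ADP-Glo luminescence measured ADP generated by PI4K2A enzyme (4 ug/mL before mixing) with 1.2 mM PI substrate (pre-mix) and 300 microM ATP (pre-mix). Tris pH7.5 buffer with MgCl2, Triton X-100; 1 h reaction at ambient temperature.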
Of the large screens only hits and unclear results are named; the others gave an inactive call; ! = a repeat was not active. Most compounds without a hit are left out; they make up all but 2.8% or so of the library. Unless noted, the call rests on the fitted dose curve; in most records, active means well fitted inhibition curve with a large enough effect; inconclusive means small, poorly fitted or top-dose-only effect, or another doubt; inactive means no such curve, though single readings can be large or run the other way.

CC(C)Cn1c(/C=C/c2ccco2)nc2ccccc21	PI5P4Ka inh inconclusive, POLB inh 28.2µM
O=C(COCc1cc(-c2cccs2)on1)N1CCN(c2ccc(F)cc2)CC1	none (no result: PI5P4Ka inh)
Cc1ccc(/C=N/n2c(-c3ccccn3)n[nH]c2=S)o1	POLI inh 50µM
CCC(=O)O[C@H]1C(O[C@@H]2C(C)[C@H](O[C@H]3C[C@@](C)(OC)C(O)C(C)O3)C(C)C(=O)OC(CC)[C@@](C)(O)C(O)[C@H](C)C(=O)C(C)C[C@]2(C)O)OC(C)CC1N(C)C (stereo partly drawn)	POLK inh 31.6µM (no result: PI5P4Ka inh, POLH inh, POLB inh, POLI inh, PI4K2A inh)
CC1(C)CC(=O)c2cc(C(=O)Nc3ccc(Cl)cc3)c(=O)[nH]c2C1	none (no result: PI5P4Ka inh)
COc1ccc(NC(=O)CN(C)C(=O)c2cc(-c3ccccc3)nc3ccccc23)cc1	none (no result: POLB inh)
Cc1ccc(NC(=O)Cn2cc(C(=O)c3ccco3)c3ccccc32)cc1	POLB inh 11µM, POLI inh 79µM (no result: PI5P4Ka inh)
CCN(CC(=O)NC1CCS(=O)(=O)C1)S(=O)(=O)c1ccc(F)cc1 (stereo not drawn)	POLH inh inconclusive, POLB inh 15.8µM
COc1cccc(/C=C2\Oc3ccc(O)cc3C2=O)c1O	PI4K2A inh -61
Nc1ccc2nc(-c3ccc(-c4nc5ccc(N)cc5[nH]4)cc3)[nH]c2c1	POLK inh 50.1µM, POLI inh inconclusive
O=C(O)c1cc2cccc([N+](=O)[O-])c2[nH]1	POLK inh 44.7µM!, POLI inh 70.8µM! (no result: PI5P4Ka inh, POLH inh, POLB inh, PI4K2A inh)
O=c1[nH]c(/C=C\c2cccs2)nc(O)c1[N+](=O)[O-]	PI5P4Ka inh -65.7, POLH inh inconclusive, POLB inh inconclusive
CCc1ccccc1NC(=O)CSC1=C(C#N)C(c2ccc3c(c2)OCO3)C2=C(CCCC2=O)N1 (stereo not drawn)	POLB inh 22µM (no result: PI5P4Ka inh)
COC(=O)[C@]12C[C@H](CC(=O)N3CCOCC3)C(=O)N(Cc3ccc(Cl)cc3Cl)C1=C[C@H](C1CCCC1)O[C@@H]2C	none (no result: PI5P4Ka inh, POLK inh, POLH inh, POLB inh, POLI inh)
O=C1c2cccnc2C(Nc2cccc(F)c2)N1Cc1ccco1 (stereo not drawn)	none
C=CCN1C(=O)/C(=C/c2ccc(-c3ccc(F)cc3)o2)SC1=S	POLB inh 10µM
Cc1ccc(OCC(=O)Nc2ccc(O)c(-c3nc4cc(C)c(C)cc4o3)c2)cc1	none (no result: PI5P4Ka inh, POLH inh, POLB inh, PI4K2A inh)
COc1ccc(OC)c(NC(=O)CSC2=C(C#N)C(c3ccco3)C3=C(CCCC3=O)N2)c1 (stereo not drawn)	none
NS(=O)(=O)c1ccc(NC(=S)NC(=O)/C=C/c2cccs2)cc1	none
Oc1ccc(-c2csc(NCc3ccco3)n2)cc1	none
N#Cc1c(Cl)nsc1NC(=O)c1ccccc1	PI5P4Ka inh -54
O=C(C[N+]1(CC(O)c2ccccc2)CCCCC1)c1ccccc1 (stereo not drawn)	none (no result: PI5P4Ka inh, POLH inh, POLB inh, PI4K2A inh)
Cc1ccccc1NNC(N)=S	none
CCN(Cc1cccc(S(=O)(=O)O)c1)c1ccc(C(=C2C=CC(=[N+](CC)Cc3cccc(S(=O)(=O)O)c3)C=C2)c2ccc(O)cc2S(=O)(=O)O)cc1	POLK inh 2.82µM, POLI inh 2.24µM (no result: PI5P4Ka inh, POLH inh, POLB inh, PI4K2A inh)
Cc1nnc(N/N=C/c2cc(C)n(-c3ccc(F)cc3)c2C)n1N	POLI inh inconclusive, PI4K2A inh inconclusive
COc1ccc(Br)cc1/C=C(\C(=O)O)c1ccc(S(=O)(=O)N2CCCC2)s1	POLK inh inconclusive, POLH inh 22µM, POLI inh inconclusive (no result: POLB inh)
O=S(=O)(Nc1nccs1)c1ccc(NS(=O)(=O)c2c(F)cc(F)c(Cl)c2F)cc1	POLH inh 50.1µM, POLI inh inconclusive (no result: POLB inh)
C#CCOCCOCCOCCNc1nc(N2CCOCC2)nc(N2CCN(C(=O)Cn3cc(CCCN=C(N)N)nn3)CC2)n1	none
O=c1[nH]c(/C=C\c2ccc(O)c(Cl)c2)nc(O)c1[N+](=O)[O-]	PI5P4Ka inh -96.9, POLI inh inconclusive
COc1cccc(C2Nc3ccc4ccccc4c3C3=C2C(=O)CCC3)c1O (stereo not drawn)	POLB inh 89.1µM
CC(C)(C)S(=O)N1Cc2cc(C(=O)NCC(F)(F)F)nc(-c3cccc(-c4cccc(F)c4)c3)c2[C@@H]1CCO (stereo partly drawn)	none (no result: POLK inh, POLH inh, POLB inh, POLI inh)
C/C=C/C=C/C(=O)N1CC2(CC(c3cccc(NC(=O)CCCCC)c3)=NO2)C[C@H]1C(N)=O (stereo partly drawn)	PI5P4Ka inh -75.7, POLH inh inconclusive, POLI inh inconclusive
CCCC(=O)Nc1ccc(C(=O)N/N=C/c2ccc([N+](=O)[O-])o2)cc1	POLH inh inconclusive, POLB inh 44.7µM, POLI inh inconclusive
CNC(=O)COC(=O)c1c2c(nc3ccccc13)CCC2	PI5P4Ka inh inconclusive, POLK inh inconclusive, POLH inh 25µM, POLB inh 20µM, POLI inh 8.9µM
Cc1ccc2nc(N3C(=O)C(O)=C(C(=O)c4ccc(C)o4)C3c3ccc(O)cc3)sc2c1 (stereo not drawn)	PI5P4Ka inh -58, POLH inh inconclusive, POLI inh inconclusive (no result: POLB inh)
CCOc1cccc(CNc2ccc(O)cc2)c1OCc1ccccc1Cl	POLH inh inconclusive, POLI inh 8.91µM, PI4K2A inh -53.0!
O=C(Nc1ccc2nc(-c3cccs3)[nH]c2c1)c1ccco1	POLH inh inconclusive, POLB inh 32µM, POLI inh inconclusive
O=C(Cn1cc(S(=O)(=O)c2ccccc2)c(=O)c2cc(Cl)ccc21)Nc1ccc2c(c1)OCO2	none (no result: PI5P4Ka inh)
COc1ccc(C=C2SC(=S)NC2=O)cc1	PI5P4Ka inh -86 (no result: POLB inh)
CCOC(=O)Cc1csc(NC(=O)c2sc3nc4ccc(C)cc4cc3c2N)n1	none
Cc1ccc(-c2nc(-c3cc4cccc(OCc5ccc(F)cc5)c4oc3=O)no2)cc1	POLB inh inconclusive (no result: PI5P4Ka inh)
Cc1sc2nc3c4ccccc4c(NCc4ccco4)nn3c(=O)c2c1C	PI5P4Ka inh inconclusive, POLH inh inconclusive, POLB inh 11.2µM
CCCOc1ccc(C(C)=O)cc1CSc1nc(O)cc(=O)[nH]1	POLK inh inconclusive, POLB inh inconclusive, POLI inh 35µM
C=CCn1c(SCc2ccccc2F)nc2cc(C(=O)O)ccc2c1=O	PI5P4Ka inh -74
C#CCN(C[C@@H]1[C@@H](OC(=O)NCc2ccc(OC)c(OC)c2)[C@@H](OC(=O)NCc2ccc(OC)c(OC)c2)CN(C(=O)OC(C)C)N1C(=O)OC(C)C)S(=O)(=O)c1ccc(C)cc1	none (no result: POLK inh, POLB inh, POLI inh)
O=C(NC1CCC1)c1ccc(C#Cc2cccc(F)c2)cn1	none (no result: PI5P4Ka inh, POLK inh, POLH inh, POLB inh, POLI inh)
CCOc1ccc(C(=O)NC2C(=O)N3C(C(=O)O)=C(COC(C)=O)CSC23)cc1OCC (stereo not drawn)	POLH inh 20µM, POLI inh 25.1µM (no result: POLB inh)
CC(C)(C)OC(=O)N1CCC(c2c(C(=O)N3CCC(c4ccccc4)C3)cnn2-c2cccc(Cl)c2)CC1 (stereo not drawn)	none (no result: PI5P4Ka inh)
C=CCn1cc(/C=N/NC(=O)COc2cccc3cccnc23)c2ccccc21	POLH inh inconclusive, POLB inh inconclusive, POLI inh inconclusive
NC1=NC(=O)/C(=C/c2cccs2)S1	none (no result: PI5P4Ka inh)
COc1ccc2c3c(c(=O)oc2c1)C1O[C@](c2ccsc2)(Cc2ccccc21)O3	none (no result: PI5P4Ka inh, POLK inh, POLH inh, POLI inh, PI4K2A inh)

Source: PubChem (National Center for Advancing Translational Sciences (NCATS))
